Bioassay records deposited in PubChem BioAssay by several laboratories.
BoNT A protease = BoNT A light chain protease inhibition | multiplex microsphere protease substrate cleavage, flow cytometry | inhibition, % at 10 µM | 360,000 compounds, 0.17% hits | AID 588499; also: plate controls were buffer without enzyme for full effect and enzyme alone for no effect
Autofluor counter = flagged as autofluorescent in microsphere protease counterscreen; fluorescence intensity (concentration not given with the values); 360,000 compounds, 3.1% hits; AID 624483; compound autofluorescence counterscreen, microsphere flow cytometry; stronger effect = higher value; in the data active = fluorescence intensity above about 16000; inconclusive = no clear call, values can overlap the other calls
PriA SSB inh = inhibitors of Klebsiella pneumoniae PriA binding to SSB C-terminal tail; AlphaScreen SSBct-PriA binding, biotinylated peptide; inhibition, % at 33 µM; 430,000 compounds, 0.6% hits; in the data active = inhibition mostly above about 37%, no sharp cut-off; inactive = mostly below about 20%;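 also: plate controls were negative control peptide for no effect and reference peptide for full effect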
MazF activator = activators of E. coli MazEF toxin-antitoxin RNase | P0AE70 | FAM/BHQ RNA-DNA oligo cleavage fluorescence, 5 h | activation, % at 20 µM | AID 504720 | 350,000 compounds, 0.32% hits; in the data active = activation above about 50%
Target sequence (P0AE70 whole entry, looked up): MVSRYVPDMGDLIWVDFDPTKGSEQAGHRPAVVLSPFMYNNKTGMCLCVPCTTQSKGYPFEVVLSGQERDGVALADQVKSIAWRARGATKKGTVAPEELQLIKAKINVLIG
BoNT-F LC inh = blocks Botulinum neurotoxin F light chain protease; inhibition, % at 10 µM; Multiplex microsphere protease cleavage assay, flow cytometry; 360,000 compounds, 0.22% hits; AID 588497; in the data active = inhibition above about 35%, passing the limit was not always enough; inconclusive = no clear call, values can overlap the other calls; also: plate controls were buffer without enzyme for full effect and enzyme alone for no effect
Anthrax LF inh2 = anthrax lethal factor protease inhibition. multiplex microsphere protease cleavage assay, LF. inhibition, % at 10 µM. 360,000 compounds, 0.12% hits; also: plate controls were buffer without enzyme for full effect and enzyme alone for no effect
An asterisk follows results filed as active. This is a sample that favours compounds with a hit; in the whole collection about 3.3% have one here. Rule as the data show it, unless noted: active = inhibition above about 30%; inconclusive = no clear call, values can overlap the other calls; inactive = below that.

Screening Cc1ccc2c(c1)N(CC(=O)NCCc1c[nH]c3ccccc13)C(=O)CO2 returned BoNT A protease -2, Autofluor counter 23441*, PriA SSB inh 8, MazF activator 1, BoNT-F LC inh -2 and Anthrax LF inh2 -3.
`Cc1ccc(C(=O)CSc2nnc(-c3ccccc3)n2-c2ccccc2)o1` gave BoNT A protease inconclusive, Autofluor counter 20254*, PriA SSB inh -10, MazF activator 4, BoNT-F LC inh 1 and Anthrax LF inh2 0.
Cc1c(C(=O)Nc2nc(-c3ccccn3)cs2)oc2ccccc12 was read as BoNT A protease 0, Autofluor counter 3014, PriA SSB inh 69*, MazF activator -4, BoNT-F LC inh -3 and Anthrax LF inh2 3.
For C=CCSc1nnc(-c2ccc(Cl)cc2Cl)o1 the results were BoNT A protease -4, Autofluor counter 17125*, PriA SSB inh -24, MazF activator -8, BoNT-F LC inh -4 and Anthrax LF inh2 -8.
`COC(=O)c1ccccc1NC(=O)NCc1ccccc1` gave BoNT A protease 0, Autofluor counter 2601, PriA SSB inh 5, MazF activator 6, BoNT-F LC inh -7 and Anthrax LF inh2 2.
`Cc1ccc(N2CCN(C(=S)Nc3ccc(Cl)cc3)CC2)cc1` gave BoNT A protease -2, Autofluor counter 3667, PriA SSB inh -12, MazF activator 8, BoNT-F LC inh 15 and Anthrax LF inh2 -4.
COc1ccc(-n2c(O)c(/C=N/NS(=O)(=O)c3ccc(C)cc3)c3ccccc3c2=O)cc1OC was read as BoNT A protease -2, Autofluor counter 4926, MazF activator -7, BoNT-F LC inh -12 and Anthrax LF inh2 1.
`O=C(NC[C@H](O)c1ccc(C(F)(F)F)cc1)c1cccc2ccccc12` gave PriA SSB inh -12.
For O=C(Nc1ccccn1)N[C@H]1CC(=O)N(c2ccc(F)cc2)C1 the results were PriA SSB inh -6.
Cc1ccc(S(=O)(=O)N2CCC(C(=O)OCCOc3cccc(C)c3)CC2)cc1 was read as BoNT A protease 1, Autofluor counter 7979, PriA SSB inh -16, MazF activator -1, BoNT-F LC inh 5 and Anthrax LF inh2 -2.
Screening O=C(O)c1ccc(O)c2ncccc12 returned BoNT A protease -1, Autofluor counter 4534, BoNT-F LC inh 3 and Anthrax LF inh2 9.
CCOc1ccc(-c2cc3c(N4CCC(C(=O)NC(C)c5ccccc5)CC4)nccn3n2)cc1 (configuration not stated) was read as PriA SSB inh -31.
`O=C(O)/C=C/c1ccccc1Oc1ccccc1` gave BoNT A protease 1, Autofluor counter 6517, PriA SSB inh -8, MazF activator 1, BoNT-F LC inh -2 and Anthrax LF inh2 8.
COc1ccccc1-n1cc(-c2ccccc2)c2c(=S)nc[nH]c21 was read as BoNT A protease 1, Autofluor counter 5496, PriA SSB inh 41*, MazF activator 2, BoNT-F LC inh 0 and Anthrax LF inh2 0.
COc1ccc(CC(N)=NOC(=O)Cc2ccccc2)cc1 was read as PriA SSB inh -42.
O=C1CC(NCc2ccccc2F)C(=O)N1c1ccccc1 (configuration not stated) was read as BoNT A protease -1, Autofluor counter 16529*, PriA SSB inh -4, MazF activator -2, BoNT-F LC inh -2 and Anthrax LF inh2 -2.
For O=C(O)c1cc(-c2ccccn2)n[nH]1 the results were BoNT A protease 1, Autofluor counter 22786*, PriA SSB inh -1, MazF activator -4, BoNT-F LC inh 1 and Anthrax LF inh2 1.
Screening CC(=O)N1CCCc2cc(S(=O)(=O)NC(C(=O)NC(C)c3ccccc3)C(C)C)ccc21 (configuration not stated) returned BoNT A protease -1, Autofluor counter 16474*, PriA SSB inh -12, MazF activator 11, BoNT-F LC inh -1 and Anthrax LF inh2 1.
For Cn1c(CS(=O)Cc2c(Cl)cccc2Cl)nnc1SCc1c(Cl)cccc1Cl (configuration not stated) the results were BoNT A protease -1, Autofluor counter 16613*, PriA SSB inh -2, MazF activator 0, BoNT-F LC inh -1 and Anthrax LF inh2 -2.
CS(=O)(=O)N1CCC(C(=O)Nc2cc(-n3cccn3)ncn2)CC1 was read as PriA SSB inh -34.
`COc1nc(C)cc(C)c1S(=O)(=O)c1ccccc1C` gave BoNT A protease 0, Autofluor counter 4615, PriA SSB inh -5, MazF activator 0, BoNT-F LC inh inconclusive and Anthrax LF inh2 -7.
For CC1=NN(c2ccc([N+](=O)[O-])cc2)C(c2ccco2)C1 (configuration not stated) the results were PriA SSB inh 5.
`COC(=O)c1c(NC(=O)CSc2n[nH]c(N)n2)sc(C)c1C` gave BoNT A protease -1, Autofluor counter 3478, PriA SSB inh 3, MazF activator 7, BoNT-F LC inh -13 and Anthrax LF inh2 -1.
Screening CS(=O)(=O)Nc1ccccc1C(=O)Nc1cc(Cl)cc(Cl)c1 returned BoNT A protease -2, Autofluor counter 20510*, PriA SSB inh -4, MazF activator -1, BoNT-F LC inh -3 and Anthrax LF inh2 -2.
`CCN(CC)c1ccc(/C=N/n2nnnc2N)c(O)c1` gave BoNT A protease 3, Autofluor counter 22051*, MazF activator 7, BoNT-F LC inh -4 and Anthrax LF inh2 -5.
`O=[N+]([O-])c1cccc(-c2nc(-c3ccccc3)c(-c3cccs3)[nH]2)c1` gave BoNT A protease 0, Autofluor counter 2499, PriA SSB inh -4, MazF activator 20, BoNT-F LC inh -1 and Anthrax LF inh2 -4.
`O=C(COc1ccc(S(=O)(=O)N2CCCC2)cc1Cl)NC1CCCC1` gave BoNT A protease -3, Autofluor counter 20890*, PriA SSB inh 0, MazF activator 4, BoNT-F LC inh -6 and Anthrax LF inh2 -4.
CCOC(=O)Nc1c(C)n(C)n(-c2ccccc2)c1=O was read as BoNT A protease 12, Autofluor counter 19722*, PriA SSB inh -6, MazF activator 3, BoNT-F LC inh 10 and Anthrax LF inh2 -12.
For Cc1ccc2cc(CN(CC3CCCO3)C(=O)Nc3ccccc3F)c3nnnn3c2c1 (configuration not stated) the results were BoNT A protease 0, Autofluor counter 2001, PriA SSB inh -15, MazF activator -6, BoNT-F LC inh -5 and Anthrax LF inh2 0.
For O=C(Nc1ccn(Cc2ccccc2F)n1)c1ccc(COc2ccccc2Cl)cc1 the results were BoNT A protease 1, Autofluor counter 19484*, PriA SSB inh -2, MazF activator -7, BoNT-F LC inh -2 and Anthrax LF inh2 -3.
`Cc1cc(NC(=O)CS(=O)(=O)c2cn(CC(=O)N3CCCC3)c3ccccc23)no1` gave PriA SSB inh -14.
